Hits are enriched below; roughly 12% of the tested compounds scored in any of these assays.
JMJD2A Tudor – qHTS Assay for Inhibitors of JMJD2A-Tudor Domain; AID 504339, 2011; Lysine-specific demethylase 4A (Homo sapiens), O75164; Potency, µM (series often up to 114 µM), most hits filed as inhibitors; 390,000 compounds, 4.4% hits; AlphaScreen JMJD2A-Tudor / H3K4me3 peptide binding; note: nearly all actives have a fitted effect of over 50% in size
PI5P4Ka inh – qHTS for Inhibitors of phosphatidylinositol 5-phosphate 4-kinase (PI5P4K); Phosphatidylinositol 5-phosphate 4-kinase type-2 alpha (Homo sapiens), P48426; PI5P4Kalpha enzyme, ADP-Glo luminescence, 60 min; stronger effect = lower value; max response, %; 330,000 compounds, 1.2% hits; active = max response of -50% or lower; inconclusive = between -30% and -50%; inactive = -30% or higher; note: value at the top dose of about 77 µM
Target sequence (P48426 whole entry, looked up): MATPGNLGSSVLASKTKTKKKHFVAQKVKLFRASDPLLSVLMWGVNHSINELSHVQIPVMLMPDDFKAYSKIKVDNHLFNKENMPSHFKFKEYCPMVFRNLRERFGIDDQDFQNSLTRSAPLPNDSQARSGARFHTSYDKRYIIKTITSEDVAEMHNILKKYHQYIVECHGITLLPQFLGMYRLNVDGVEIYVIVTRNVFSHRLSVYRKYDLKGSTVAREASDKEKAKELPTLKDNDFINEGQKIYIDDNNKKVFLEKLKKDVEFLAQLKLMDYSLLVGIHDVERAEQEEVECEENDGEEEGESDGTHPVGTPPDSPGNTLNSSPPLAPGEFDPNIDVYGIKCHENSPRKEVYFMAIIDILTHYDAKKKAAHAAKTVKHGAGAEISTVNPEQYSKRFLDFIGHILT
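Quantitative HTS of the MLSMR library against PI5P4Kalpha with substrate. ATP added last at 5 microM final; room temperature, 60 minutes. Remaining ATP depleted, ADP converted and read as luminescence.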
G9a block – qHTS Assay for Inhibitors of Histone Lysine Methyltransferase G9a | G9a H3K9 monomethylation, AlphaScreen, 2 h | Histone-lysine N-methyltransferase EHMT2 (Homo sapiens), Q96KQ7 | Potency, µM (series often up to 102 µM), hits mostly inhibitors | 350,000 compounds, 8.8% hits; note: nearly all actives have a fitted effect of over 75% in size
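AlphaScreen detection with an anti-monomethyl H3K9 antibody quantified product after a 2 h room-temperature reaction containing 500 nM biotinylated H3K9 peptide, 20 µM SAM and 20 nM enzyme, which had been preincubated 15 min with compound.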
PLK1 PBD inh – qHTS for Inhibitors of PLK1-PDB (polo-like kinase 1 - polo-box domain): Primary Screen | Serine/threonine-protein kinase PLK1 (Homo sapiens), P53350 | Plk1 PBD binding of FITC phosphopeptide, fluorescence polarization | Potency, µM, actives largely listed as inhibitors | 360,000 compounds, 2.8% hits; note: series mostly up to about 57 µM; nearly all actives have a fitted effect of over 65% in size
BAZ2B inh – qHTS Assay for Inhibitors of BAZ2B; Bromodomain adjacent to zinc finger domain protein 2B (Homo sapiens), Q9UIF8; AlphaScreen BAZ2B-H3K14Ac peptide displacement; Potency, µM (top dose mostly 114 µM), usual class: inhibitors; 360,000 compounds, 4.4% hits; AID 504333, 2011; note: nearly all actives have a fitted effect of over 60% in size
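BAZ2B 50 nM plus b-H3(5-23)K14Ac 50 nM, PBS pH 7.4/0.01% Tween-20, 30 min RT; compound added (max 110 uM), 30 min RT; streptavidin donor/Ni-chelate acceptor beads 10 ug/mL final, 20 min dark; AlphaScreen read.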
HP1b chromo inh – HTS for Inhibitors of HP1-beta Chromodomain Interactions with Methylated Histone Tails; AID 540317, 2011; Chromobox protein homolog 1 (Homo sapiens), P83916; 390,000 compounds, 0.56% hits; AlphaScreen HP1-beta / biotin-H3K9me3 peptide binding; Potency, µM (doses to about 114 µM), actives largely listed as inhibitors; note: nearly all actives have a fitted effect of over 70% in size
Target sequence (P83916 whole entry, looked up): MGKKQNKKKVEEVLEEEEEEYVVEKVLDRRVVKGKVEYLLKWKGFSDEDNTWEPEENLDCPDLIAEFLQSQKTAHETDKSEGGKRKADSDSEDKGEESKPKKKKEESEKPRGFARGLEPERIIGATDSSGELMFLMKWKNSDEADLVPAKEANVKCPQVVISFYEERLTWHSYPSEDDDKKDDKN
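Compound inhibition of the preformed complex between 50 nM HP1-beta and 50 nM biotinylated H3K9me3 peptide was read by AlphaScreen. Buffer was PBS pH 7.4 with 0.01% Tween-20. Incubations ran 30 min at room temperature, with 10 ug/mL donor/acceptor beads.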
Large screens that a line does not name were inactive. Unless noted, calls come from the whole dose curve; as a rule, active = well fitted curve in the direction sought with a large enough effect; inconclusive = small, poorly fitted or top-dose-only effect, or another doubt; inactive = no such curve, though single readings can be large; an effect the other way counts as inactive or inconclusive.

COc1ccc(CN2C(=O)c3cccnc3C2=O)cc1S(=O)(=O)N1CCCC(C)C1 (stereo not drawn)	BAZ2B inh 56µM
CC(=O)Nc1ccc(S(=O)(=O)Nc2ccc(N3CCOCC3)cc2)cc1	none
COc1ccc(NC(=O)CNS(=O)(=O)c2cccc3nonc23)c(OC)c1	G9a block inconclusive, PLK1 PBD inh 29.9µM
[O-]/[N+](=C\c1cccc(Br)c1)c1ccccc1	G9a block 39.8µM
CCOC(=O)N1CCN(S(=O)(=O)c2ccc(C(=O)N(CCCN(C)C)c3nc4ccc(CC)cc4s3)cc2)CC1	JMJD2A Tudor inconclusive, G9a block inconclusive
O[C@@H]1CN(Cc2cccs2)[C@@H](c2ccc(Cl)cc2)C[C@H]1n1cc(-c2ccc(F)cc2)nn1	none (no result: JMJD2A Tudor, G9a block, BAZ2B inh, HP1b chromo inh)
COc1ccc(Sc2ccc(/C=C3\C(=O)NN(c4ccccc4)C3=O)o2)cc1	JMJD2A Tudor inconclusive, PI5P4Ka inh inconclusive, G9a block 10µM, PLK1 PBD inh 5.97µM, BAZ2B inh 8.91µM
CCCCCOc1ccc(OC(=O)c2ccncc2)cc1	none
O=S(=O)(c1cccs1)N1CCN(c2nc(-c3cccs3)nc3ccccc23)CC1	none (no result: PI5P4Ka inh, G9a block, PLK1 PBD inh, BAZ2B inh)
C#CCOCCOCCOCCNc1nc(N2CCN(C(=O)[C@H](CCC(=O)O)n3cc(C(N)CC(C)C)nn3)CC2)nc(N2CCN(C(=O)[C@H](Cc3ccc(O)cc3)n3cc(C(N)CC(C)C)nn3)CC2)n1 (stereo partly drawn)	JMJD2A Tudor 79.4µM, G9a block inconclusive, BAZ2B inh 79.4µM
Cc1cc(C(=O)COc2cccc3cccnc23)c(C)n1C	G9a block 2.82µM, BAZ2B inh 11.2µM
Fc1ccc(C2CC(c3ccc(F)cc3)n3ncnc3N2)cc1 (stereo not drawn)	none (no result: PI5P4Ka inh)
Cc1cc(N2C(=O)C=CC2=O)c([N+](=O)[O-])cc1C	JMJD2A Tudor 6.3µM, PI5P4Ka inh -56, G9a block 1.3µM, PLK1 PBD inh 6µM, BAZ2B inh 56µM, HP1b chromo inh 5.6µM
CCCCN1CC(COCc2ccccc2)Oc2cccc(Oc3ccc(C)cc3)c2S1(=O)=O (stereo not drawn)	none (no result: G9a block, BAZ2B inh)
COc1cc2c(cc1Cl)/C(=C\CCN(C)C)c1ccccc1S2	JMJD2A Tudor inconclusive, G9a block inconclusive, BAZ2B inh inconclusive, HP1b chromo inh inconclusive
COc1ccc(CCNC(=O)Cn2cc(S(=O)(=O)Cc3ccc(F)cc3)c3ccccc32)cc1OC	none (no result: PI5P4Ka inh, PLK1 PBD inh)
N=C1c2ccccc2CN1NC(=O)COc1ccc(Cl)cc1	G9a block 35.5µM
Cc1ccc(C(=O)c2oc3ccccc3c2NC(=O)Cc2coc3c(C)c(C)ccc23)cc1	none (no result: PI5P4Ka inh, PLK1 PBD inh)
CCCN1C(=S)SC(C)(C)C1/[N+]([O-])=C/c1cccnc1 (stereo not drawn)	PLK1 PBD inh 24µM
Clc1cccc(-c2sc(Nc3ccccc3)n[n+]2-c2ccccc2)c1Cl	JMJD2A Tudor inconclusive, PLK1 PBD inh inconclusive, BAZ2B inh inconclusive (no result: G9a block)
CC(=O)c1cccc(Nc2nc(=O)c3cccnc3s2)c1	G9a block 50µM (no result: PI5P4Ka inh)
O=[N+]([O-])c1ccc(N=NNc2ccccc2)cc1	JMJD2A Tudor 25µM, G9a block 22µM, PLK1 PBD inh 30µM, BAZ2B inh 28µM, HP1b chromo inh inconclusive
Cc1ccc(C(=O)CSc2nnc(CNc3nc(-c4ccccc4)cs3)n2C)cc1	G9a block 35µM, BAZ2B inh inconclusive
CCCn1c(N)c(N(CCOC)C(=O)c2ccc(-c3ccccc3)cc2)c(=O)[nH]c1=O	none
CC(C)(C)OC(=O)NCc1nnc(-c2nc3ccccc3[nH]2)o1	none (no result: PI5P4Ka inh, G9a block, PLK1 PBD inh, BAZ2B inh, HP1b chromo inh)
CCC(CC)C(=O)N(C)c1c(C)nc2c(OCc3ccc(C(F)(F)F)cc3)cccn12	none (no result: JMJD2A Tudor, G9a block, BAZ2B inh, HP1b chromo inh)
O=[N+]([O-])c1ccc(Sc2cccc3cccnc23)c([N+](=O)[O-])c1	G9a block inconclusive, PLK1 PBD inh 6.7µM
O=C(NCc1ccccc1)c1sc(=S)n2c1[nH]c(=O)c1ccccc12	JMJD2A Tudor inconclusive, G9a block 28µM, PLK1 PBD inh inconclusive, BAZ2B inh 45µM (no result: PI5P4Ka inh)
CCCN1CCC(=NNc2ccc(C(=O)O)cc2)CC1	G9a block 7.9µM, BAZ2B inh inconclusive
Cc1ccc(CN(CC(=O)NC2CCCC2)C(=O)CSc2nnc(COc3ccccc3)o2)cc1	G9a block 32µM, PLK1 PBD inh 30µM, HP1b chromo inh inconclusive
Cc1cc(C(=O)COC(=O)c2cccn2C)c(C)n1Cc1ccco1	JMJD2A Tudor 50µM, G9a block 18µM, BAZ2B inh 45µM, HP1b chromo inh inconclusive
O=[N+]([O-])c1cccc(OCCCN2CCC(Cc3ccccc3)CC2)c1	JMJD2A Tudor 79.4µM (no result: G9a block, BAZ2B inh)
CC(C)C(C(=O)NCc1ccccc1)N1CCN(c2ccccc2F)CC1 (stereo not drawn)	none (no result: JMJD2A Tudor, G9a block, BAZ2B inh, HP1b chromo inh)
COc1ccc(C=NNC(=O)CCCCC(=O)NN=Cc2ccc(OC)cc2)cc1	none (no result: G9a block, BAZ2B inh)
CSc1nc(-c2ccco2)nn1C(=O)c1ccccc1	G9a block inconclusive, PLK1 PBD inh 11µM, BAZ2B inh inconclusive
COc1ccc2c(c1)CCc1c(C(=O)NCc3cccnc3)noc1-2	G9a block 40µM
Oc1ccc(/C=N/N=C/c2ccc(O)cc2)cc1	G9a block inconclusive
O=C(COC(=O)c1c(Cl)cccc1Cl)NC1CCCCC1	none
O=C1C2=C(C(=O)c3ccccc31)C1O[C@](c3ccsc3)(Cc3c1ccc1ccccc31)O2	BAZ2B inh 11µM (no result: JMJD2A Tudor, PI5P4Ka inh, PLK1 PBD inh, HP1b chromo inh)
CC(=O)OCC1OC(OCc2cn(C[C@H]3CC[C@H](Cn4cc(COC5OC(COC(C)=O)C(OC(C)=O)C(OC(C)=O)C5OC(C)=O)nn4)O3)nn2)C(OC(C)=O)C(OC(C)=O)C1OC(C)=O (stereo partly drawn)	none (no result: G9a block)
O=C(Cn1nnc(-c2ccc(F)cc2)n1)N1CCCCC1	none
Fc1ccc(CSc2ccc(-c3ccco3)nn2)cc1	none
